Assay outcomes (PubChem BioAssay)
In the library only some 6.4% were active in any assay of this set; here they are far more common.
Gal4-VP16 FLuc – counter-screen for ROR gamma inhibitors: Gal4-VP16 reporter; Drosophila S2 Gal4-VP16 UAS-luciferase, luminescence, 20 h; Potency, µM (titrated, usually from 53.6 µM), inactives show at the top dose activity, negative = inhibition, usual class: inhibitors; 3.5% of 310,000 active;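 note: Gal4-VP16 expression switched on by copper sulfate through the metallothionein promoter; nearly all actives have a fitted effect of over 50% in size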
RORg inh – blocks mouse ROR gamma transcriptional activity; P51450; Drosophila S2 Gal4-RORgamma UAS-luciferase reporter, 20 h; Potency, µM (titrated, usually from 53.6 µM), for inactives: at the highest dose activity change, negative = inhibition, actives largely listed as inhibitors; 5.4% of 310,000 active; AID 2551; note: nearly all actives have a fitted effect of over 60% in size
Target sequence (P51450 whole entry, looked up, the tested form may be a part): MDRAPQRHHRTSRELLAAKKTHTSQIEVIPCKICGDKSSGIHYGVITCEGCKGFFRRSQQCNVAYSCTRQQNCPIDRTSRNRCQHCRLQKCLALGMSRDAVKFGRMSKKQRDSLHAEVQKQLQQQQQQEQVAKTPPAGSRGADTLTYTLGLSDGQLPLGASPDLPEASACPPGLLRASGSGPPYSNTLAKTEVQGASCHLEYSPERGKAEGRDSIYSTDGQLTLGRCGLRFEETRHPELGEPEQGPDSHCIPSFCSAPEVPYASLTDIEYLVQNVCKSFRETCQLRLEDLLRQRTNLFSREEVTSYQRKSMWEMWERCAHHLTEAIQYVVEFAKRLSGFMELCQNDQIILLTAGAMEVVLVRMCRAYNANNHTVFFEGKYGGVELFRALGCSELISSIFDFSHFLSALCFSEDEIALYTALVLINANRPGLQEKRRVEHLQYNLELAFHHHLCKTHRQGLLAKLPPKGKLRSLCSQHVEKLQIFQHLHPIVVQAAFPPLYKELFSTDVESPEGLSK
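A Gal4/UAS one-hybrid system in insect cells: metallothionein-promoter Gal4–ROR gamma fusion plus Photinus luciferase reporter. Copper sulfate 700 uM final, 20 hr ambient incubation, luminescent detection after 10 min with reagent.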
KinaseGlo FLuc – Kinase-Glo luciferase inhibition (counter-screen). Q27757. Kinase-Glo luciferase, ATP luminescence, 8 min. Potency, µM (series often up to 38.3 µM), without a hit: top-dose activity change, negative = inhibition, usual class: inhibitors. 0.28% of 200,000 active. AID 1379; note: nearly all actives have a fitted effect of over 60% in size
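Light output from Kinase-Glo luciferase with luciferin and 10 uM ATP in 50 mM imidazole pH 7.2, KCl, MgCl2, Tween 20, BSA; compound pin-delivered, 8-min ambient incubation, then luminescence read.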
The depositor's hits bear a star; ? = inconclusive; · = not tested or not shown; [ ] = dose if it differs, or a comment. Calls come from the whole dose curve; as a rule, active = well fitted curve in the direction sought with a large enough effect; inconclusive = small, poorly fitted or top-dose-only effect, or another doubt; inactive = no such curve, though single readings can be large; an effect the other way counts as inactive or inconclusive. % is set by controls: 0 for no effect and ±100 for the full control effect; potency is the fitted concentration of half-maximal effect.

SMILES	Gal4-VP16 FLuc	RORg inh	KinaseGlo FLuc
CN(C)c1ccc(/C=N/n2c(-c3ccccc3Br)n[nH]c2=S)cc1	3.8%	3.55µM*	·
O=C(NC(=S)N1CCCc2ccccc21)c1ccco1	?	?	3.3%
CCn1c(=O)c([N+](=O)[O-])c(Cl)c2ccccc21	8.91µM*	7.94µM*	-3.8%
COc1ccc(S(=O)(=O)Cc2ccc(C(=O)NCc3ccccc3)o2)cc1	-12.1%	20.3%	·
Cc1cccc(NC(=S)NCCc2ccccc2)c1C	5.01µM*	3.55µM*	·
CCn1c(C(=O)N2CCC(C(=O)NCCCSC3CCCCC3)CC2)cc2sccc21	14.1µM*	-59.9%	6.4%
O=[N+]([O-])c1ccc(O)c(/C=N/NC2=NS(=O)(=O)c3ccccc32)c1	1.26µM*	1.26µM*	-14.7%
N#Cc1cccc2c1-c1ccccc1/C2=N/NC(N)=S	5.01µM*	3.98µM*	·
O=C(/C=C/c1ccccc1Cl)Nc1ccccc1	?	2µM*	·
O=C(CCl)NN1C(=O)NC(c2ccccc2)(c2ccccc2)C1=O	-25.7%	-26.5%	·
O=C(c1cccs1)c1no[n+]([O-])c1C(=O)c1cccs1	11.2µM*	11.2µM*	-2.5%
Oc1c(C(c2ccccn2)N2CCC(Cc3ccccc3)CC2)cc(Cl)c2cccnc12 (configuration not stated)	?	?	-0.2%
COc1ccc(-c2nnc(SCC(=O)NCCC(C)C)nc2-c2ccc(OC)c(OC)c2)cc1OC	-2.8%	10.0%	·
Cc1ccc(N(C(=O)Cn2nnc(-c3ccc(F)cc3)n2)C(C(=O)NC(C)(C)C)c2ccncc2)cc1 (configuration not stated)	1.9%	39.4%	0.3%
CCc1ccc(NC(=S)NCc2ccccc2)cc1	?	2.24µM*	-1.3%
COn1c2c(c3c4nonc4ccc31)CCCC2	13.4%	16.2%	-0.5%
CCCCC(=O)N/N=C/c1sccc1C	0.3%	-11.9%	-2.0%
NS(=O)(=O)c1ccc(CCNC(=O)c2cc3ccccc3oc2=O)cc1	-14.6%	20.3%[1.91 µM]	·
Cc1ccccc1NC1=CC(=O)CC(C)(C)C1	4.7%	-17.7%	-5.3%
OCCCNc1ccccc1	-4.8%	0.0%	·
COc1ccc(-c2cnc3n2CCCCC3)cc1	-3.0%	?	·
O=C(O)c1ccc(N/N=C/c2cc3cc4c(cc3nc2Cl)OCCO4)cc1	3.98µM*	2.51µM*	·
Cc1ccccc1CS(=O)(=O)Cc1ccc(C(=O)NCc2ccco2)o1	14.3%	29.1%	0.3%
S=C(Nc1ccc(Br)cc1)NC1CCCCC1	17.8µM*	7.94µM*	0.2%
COc1cccc2cc(C(C)=O)oc12	0.1%	-14.1%	-1.3%
SMILES	Gal4-VP16 FLuc	RORg inh	KinaseGlo FLuc
Cc1ccc2c(c1)N(CC(=O)NCC1CCCO1)C(=O)C(C(C)C)O2 (configuration not stated)	-7.6%	-6.9%	·
C/C(=N/NC(=O)c1cnccn1)c1cccs1	?	-37.3%	?
Cc1cccc(C(=O)N2CCCC(N3CCN(Cc4ccc5c(c4)OCO5)CC3)C2)n1 (configuration not stated)	-13.7%	-11.0%	·
Cc1cc(-c2n[nH]c(=S)n2/N=C/C=C/c2ccccc2)n[nH]1	?	-38.3%	2.4%
CSc1nc(=S)c2[nH]c(=S)[nH]c2[nH]1	4.3%	5.7%	·
O=C(c1cc2ccccc2oc1=O)N(c1ccc(Cl)cc1)C1C=CS(=O)(=O)C1 (configuration not stated)	-12.0%	-26.4%	3.5%
C[C@H]1CC[C@@H]2N(C1)C[C@H]1[C@@H]3C[C@H]4[C@@H](C/C(=N\O)[C@H]5C[C@@H](O)CC[C@@]54C)[C@@H]3CC[C@H]1[C@]2(C)O	2.2%	15.5%	-0.1%
S=c1[nH]nc(-c2ccccn2)n1/N=C/c1cccc2ccccc12	?	2.24µM*	-4.9%
COc1ccccc1NC(=S)Nc1ccccn1	3.55µM*	1.58µM*	3.9%
COc1ccccc1NC(=S)NCCc1ccc(S(N)(=O)=O)cc1	-9.6%	-17.9%	3.2%
C=CCN=c1scc(-c2ccc3c(c2)NC(=O)CO3)n1/N=C(\C)c1ccccn1	?	11.2µM*	2.9%
COc1ccc(N2CCN(CC(=O)Nc3ccc(C)cc3)CC2)cc1	23.3%	-4.7%	·
O=C(NCc1cccc(C(F)(F)F)c1)C1CCC(=O)N(C2CCCCCC2)C1 (configuration not stated)	-0.7%	27.5%	·
COc1ccc(C(=O)O/N=C(\N)Cc2ccc(Cl)cc2)cc1OC	15.8µM*	?	-3.0%
NC(=O)Cn1c(=O)n(CCCC(=O)NC2CCN(Cc3ccccc3)CC2)c(=O)c2ccccc21	-6.1%	2.3%	-0.3%
CC(Cc1ccccn1)NC(=O)CCc1nnc(C2CCCCC2)o1 (configuration not stated)	2.2%	34.9%	1.9%
CC1=C(C(=O)OCc2ccccc2)C(c2cccc([N+](=O)[O-])c2)NC(=O)N1C (configuration not stated)	?	27.1%	·
CCOc1ccc(CC(=O)NCc2cn3c(C)csc3n2)cc1	5.5%	2.6%	-3.6%
CC1CCc2c(sc3nc(CN4CCOCC4)nc(N4CCc5ccccc5C4)c23)C1 (configuration not stated)	?	-78.1%	-2.1%
COc1cccc(OCc2cc(C(=O)N3CCC(c4ccncc4)CC3)no2)c1	?	-32.5%	·
O=C(Nc1ccccc1)Nc1ccc(C(=O)N2CCOCC2)cc1	?	-22.8%	3.16µM*
O=C(NCC1CC1)c1ccc2c3n(nc2c1)-c1ccccc1CO3	?	14.1µM*	·
CCOc1ccc2oc(C(=O)N3CC(C)OC(C)C3)c(C)c2c1 (configuration not stated)	-12.1%	-30.9%	·
Cc1cc(/C=N/O)c(C)n1-c1ccc(Br)cc1	-9.2%	?	-1.1%
CCCCc1c(O)nc(SCC(=O)c2ccccc2)n(-c2ccccc2OC)c1=O	-2.2%	20.1%	·
SMILES	Gal4-VP16 FLuc	RORg inh	KinaseGlo FLuc
CC(C)ON(C(C(=O)NO)C(C)C)S(=O)(=O)c1ccc(-c2ccccc2)cc1 (configuration not stated)	?	10µM*	·
Cc1ccccc1N(CC(=O)NC1CCCCC1)C(=O)CCC(=O)Nc1nccs1	1.8%	31.8%	·
CN(C(=O)COC(=O)c1nc(Cl)c(Cl)c(Cl)c1Cl)C1CCS(=O)(=O)C1 (configuration not stated)	?	?	0.7%
Cc1ccc(C2NC(=S)NC3=C2C(=O)CCC3)cc1 (configuration not stated)	9.8%	-7.3%	-3.3%
CC(C)CC(=O)NC(=S)Nc1ccc(S(=O)(=O)NC(C)(C)C)cc1	?	?	-4.4%
Cc1cccc2nc(COc3ccc(Cl)c4cccnc34)cn12	29.2%	-22.3%	-3.2%
COc1cc(NC(=O)c2ccnn2C)c(OC)cc1Cl	-14.8%	-16.9%	2.4%
COCCN1C(=O)C(=O)/C(=C(/O)c2ccc(C)cc2)C1c1ccccn1 (configuration not stated)	-1.1%	-1.3%	-1.5%
C=CCN1CN(CCc2ccccc2)CNC1=S	15.8µM*	1.58µM*	·
CN(Cc1cccc(F)c1)CC(O)COCc1ccccc1Cl (configuration not stated)	-15.8%	-0.6%	2.9%
